# Assay results published in PubChem BioAssay (NCI).
# About 79,000 compounds went through this panel and 15% of them were active in at least one assay; those are over-represented in the sample as a whole. Unmarked numbers belong to inactive results. No stated cut-off is given here; in the data, active means growth inhibition above about 70%; inactive means the rest.
# Test: NCI Yeast Anticancer Drug Screen. Data for the mlh1 rad18 strain (AID 175)
# Details: S. cerevisiae mlh1 rad18 strain growth inhibition; at 50.0 µM; stronger effect = higher value
# Outline: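 Vehicle-treated cultures served as the reference for growth inhibition in a yeast strain carrying DNA damage repair alterations exposed to each compound.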
row,Structure (SMILES),growth inhibition [%]
1,CCNC(=O)c1ccc(Cl)cc1,0.45
2,CC(=O)c1cccc(NC(=O)Nc2ccc(Nc3ccccc3)cc2)c1,-0.8
3,CC(=O)OC1CCC2(C)C(=CCC3C2CCC2(C)C(/C(C)=N/NC(N)=O)CCC32)C1 (stereo unspecified),-0.5
4,O=c1oc2ccccc2cc1S(=O)(=O)c1ccccc1,18.4
5,COc1cccc(OC)c1/C=C1\N=C(c2ccccc2)OC1=O,-9.25
6,CC1C(=O)C(O)CC2C1(C)CCC1C2(C)CCC2(C)C3CC(C)(C)CCC3(C)CCC12C (stereo unspecified),-4.7
7,Clc1ccccc1SSc1ccccc1Cl,29.9
8,O=C(Nc1ccccc1-c1n[nH]c(=S)[nH]c1=O)C(F)(F)F,30.8
9,OCCCN1CCCCC1,3.95
10,COc1cc(/C=C(\C#N)C(N)=O)cc(Br)c1O,-7.35
11,CCCCNC(=O)Oc1cccc2ccccc12,-6.4
12,COC(=O)N/N=C(\C)C(CN1CCCCC1)C(C1=C(O)c2ccccc2OC1)c1ccccc1 (stereo unspecified),28.9
13,CC(=O)OC1COC(n2c(=S)n(-c3ccccc3)c(=O)c3cc(Br)ccc32)C(OC(C)=O)C1OC(C)=O (stereo unspecified),-11.9
14,CCCCS(=O)(=O)CCC(N)P(=O)(O)O (stereo unspecified),-36.9
15,COc1ccc(C=O)c(C)c1,-5.45
16,O=C(CCN1C(=O)c2ccccc2C1=O)NCS(=O)(=O)O,-17.5
17,Nc1ccc(S(=O)(=O)Nc2nc(CN3CCCCC3)cs2)cc1,-7.85
18,CC(=O)OCC1OC(n2cc(F)c(=O)[nH]c2=O)C(NC(=O)N(CCCl)N=O)C(OC(C)=O)C1OC(C)=O (stereo unspecified),-5.85
19,CN(C)NC(=O)Nc1ccc2ccccc2c1,-24.4
20,CCC(=O)Oc1ccc(Cl)cc1C,-13.3
21,CC1(C)CC(=O)OC/C=C\CC(Cc2ccccc2)C(=O)C1 (stereo unspecified),1.9
